Percent Effect data for 40 compounds are collected here from ChEMBL document CHEMBL3988442, “University of Dundee, Small-Polar-MMV Screening Library” (2021).

Structures are written as SMILES.

The first assay has as its target T1, Aspartate--tRNA(Asp/Asn) ligase (Mycobacterium tuberculosis (strain ATCC 25618 / H37Rv)) (UniProt P9WFW3). Note: in the data most compounds retested in dose-response had high values.
T1 sequence (whole entry): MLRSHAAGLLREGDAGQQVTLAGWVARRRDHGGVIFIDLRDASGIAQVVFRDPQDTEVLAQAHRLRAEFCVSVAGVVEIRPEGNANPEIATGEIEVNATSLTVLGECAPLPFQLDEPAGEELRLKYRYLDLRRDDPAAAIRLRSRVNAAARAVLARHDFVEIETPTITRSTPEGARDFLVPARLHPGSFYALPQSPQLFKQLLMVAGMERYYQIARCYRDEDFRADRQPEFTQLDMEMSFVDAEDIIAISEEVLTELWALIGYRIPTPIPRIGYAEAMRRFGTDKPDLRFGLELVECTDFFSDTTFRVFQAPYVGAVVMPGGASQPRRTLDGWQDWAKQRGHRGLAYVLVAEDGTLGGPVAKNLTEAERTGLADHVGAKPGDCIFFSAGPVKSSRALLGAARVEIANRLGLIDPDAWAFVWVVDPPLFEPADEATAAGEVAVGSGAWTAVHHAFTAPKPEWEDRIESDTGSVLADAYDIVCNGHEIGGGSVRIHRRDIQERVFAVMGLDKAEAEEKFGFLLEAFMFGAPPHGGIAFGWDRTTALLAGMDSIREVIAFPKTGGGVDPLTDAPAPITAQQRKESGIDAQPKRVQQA
Briefly: Assay for Asp RNA synthetase-1 from Mycobacterium tuberculosis. Format: functional. More on the design: scale not given: direction of the effect not stated beside the values. The settings on record: 30 µM.
For the compound `Cn1ccc(CN2CCC(NC(=O)Cc3ccccc3)CC2)cc1=O`, the Percent Effect was -3.72%.

On to `COCCOc1ccc(NC(=O)N(C)Cc2ccsc2)cn1`, for which the Percent Effect was found to be 0.514%.

Consider `c1ccc(Cn2cccn2)c(CNCC2CNc3ccnn3C2)c1` (stereo not given), for which the Percent Effect worked out at 1.88%.

As for `COc1ccc(CN2CCC3(CC2)CCN(c2ncccn2)CC3)cc1`, the Percent Effect was 2.89%.

With `CCCC(=O)N1CC[C@@H]2[C@H](CC1)N(Cc1cccnc1)CCS2(=O)=O`, the Percent Effect was -0.493%.

Consider `CSCCNC(=O)c1ccc(OC2CCN(CC(C)(C)C)CC2)c(Cl)c1`, for which the Percent Effect was 1.62%.

Consider `COc1ccc(S(=O)(=O)N2CCC(S(C)(=O)=O)CC2)cc1C`, for which the Percent Effect amounted to 1.12%.

For `COc1cc2nc(C)n(CC(=O)O)c(=O)c2cc1OC`, the Percent Effect came out at 1.68%.

For `CCC1=N[C@@]2(CC[C@@H]3CN(S(=O)(=O)N(C)C)C[C@@H]32)C(=O)N1CC(C)C`, the Percent Effect was determined as 2%.

For the compound `COC[C@@]12CCO[C@@H]1CCN(Cc1ccccc1F)C2`, the Percent Effect was 0.843%.

Turning to `CC(C)Cc1noc(CN(C)C(=O)C2COc3ccccc3C2)n1` (stereo not given), the Percent Effect was -1.81%.

As to `Cc1nc(C)n(CC2CN(c3nnc(C)c(C)c3C#N)CCO2)n1` (stereo not given), the Percent Effect is -1.7%.

As to `CCOc1cccc(CNc2ccccc2C(=O)OC)c1O`, the Percent Effect is -5.37%.

In the case of `CN(C)CCNC(=O)c1ccc(OC2CCN(S(C)(=O)=O)CC2)c(Cl)c1`, the Percent Effect came to 1.85%.

Regarding `Clc1ccccc1C1(c2ccnc(CC3CC3)n2)CCNCC1`, the Percent Effect is -0.0892%.

On to `COc1ccc(CN2CCC[C@@H]3CN(C(=O)c4ccco4)C[C@@H]32)cc1`, for which the Percent Effect stood at 5.87%.

Consider `CCCNC(=O)C(C)NC(=O)CCc1ccccc1Br` (stereo not given), for which the Percent Effect came to 0.362%.

Take `Cc1ncc(CN(C)C2CCCN(Cc3noc(C4CC4)n3)C2)s1` (stereo not given): the Percent Effect is -2.9%.

In the case of `O=C([C@H]1C[C@H]2OCC[C@H]2N(C(=O)C2CCOCC2)C1)N1CCCCO1`, the Percent Effect stood at 0.757%.

For the compound `O=C(c1ccc(OCC2CC2)nc1)N1CCCC(n2cncn2)C1` (stereo not given), the Percent Effect came out at 1.48%.

`COc1cccc2c1OCC(C(=O)NC1CCN(S(C)(=O)=O)CC1)C2` (stereo not given): the Percent Effect is -3.65%.

`Cc1cnn(CC2CCCN2Cc2nnc(Cc3ccccc3)o2)c1` (stereo not given): the Percent Effect was -0.062%.

Consider `CCS(=O)(=O)N1CCc2ccc(NC(=O)Nc3ccc(F)cc3F)cc21`, for which the Percent Effect amounted to 1.65%.

Regarding `COc1cccc(CN(C)C(=O)CCC(=O)c2ccc(Cl)cc2)c1OC`, the Percent Effect is -1.19%.

For `O=C(CC1CC1)N1CCn2cc(Cn3cncn3)nc2C1`, the Percent Effect turned out to be 3.1%.

For `CCCc1n[nH]c(C2CN(CCn3cccn3)CCO2)n1` (stereo not given), the Percent Effect is 3.43%.

`CC[C@@H]1N(Cc2ccsc2)CCC[C@]12CCC(=O)N2CCOC`: the Percent Effect is -5.67%.

On to `CC(=O)N1CCC[C@H]1C(=O)NCCOc1cccc(Cl)c1`, for which the Percent Effect came to 1.97%.

In the case of `COc1c(C(=O)NCc2cccnc2)nnn1Cc1ccc(C)cc1`, the Percent Effect is -4.7%.

`O=C(NCCCOCC1CC1)Nc1cccnc1N1CCOCC1`: the Percent Effect is -1.34%.

Regarding `C[C@@H]1CN(C(=O)c2ccc(C#N)nc2)C[C@@]1(O)C1CC1`, the Percent Effect was found to be 0.0335%.

For the compound `O=C(NCC1CC1)[C@H]1C[C@H]2OCC[C@H]2N(CCc2ccccc2)C1`, the Percent Effect was 3.44%.

Turning to `Cc1cnn(CC2CCCN2C(=O)c2cccc(CC#N)c2)c1` (stereo not given), the Percent Effect is -1.43%.

For the compound `CN(CC(=O)N1CCCC1Cn1cccn1)C1CC1` (stereo not given), the Percent Effect is -2.14%.

On to `Cc1nc(CN2C(=O)COC3(CCN(Cc4ccco4)CC3)C2C)cs1` (stereo not given), for which the Percent Effect is -2.99%.

In the case of `CC(C)n1[nH]c(=O)c2c1NC(=O)CC2c1cccnc1` (stereo not given), the Percent Effect was -1.05%.

Turning to `COc1ccc(CNC(=O)NC2CCN(CC(F)F)CC2)cc1C`, the Percent Effect is -0.127%.

`O=c1[nH]c(CCN2CCCC(Cn3cncn3)C2)nc2ccccc12` (stereo not given): the Percent Effect was -3.23%.

As for `Cc1ccc(CNCc2ccc(-n3nc(C)cc3C)nc2)cc1`, the Percent Effect amounted to 1.23%.

For `CCN1CCN(c2ccc(CNC(=O)c3ccc(Cl)o3)cn2)CC1`, the Percent Effect was -3.07%.

A further assay has as its target Shiga toxin 2 (Escherichia coli O157:H7) (UniProt P09385+P09386). Briefly: E. coli 0.157:H7 Shiga Toxin SOP - stx2 screening assay. More on the design: scale not given: direction of the effect not stated beside the values. Format: functional. The settings on record: 30 µM.
Take `Cn1ccc(CN2CCC(NC(=O)Cc3ccccc3)CC2)cc1=O`: the Percent Effect was 8%.

As for `COCCOc1ccc(NC(=O)N(C)Cc2ccsc2)cn1`, the Percent Effect is -8.11%.

Consider `c1ccc(Cn2cccn2)c(CNCC2CNc3ccnn3C2)c1` (stereo not given), for which the Percent Effect is -40.7%.

For `COc1ccc(CN2CCC3(CC2)CCN(c2ncccn2)CC3)cc1`, the Percent Effect is -0.95%.

With `CCCC(=O)N1CC[C@@H]2[C@H](CC1)N(Cc1cccnc1)CCS2(=O)=O`, the Percent Effect is -7.37%.

Regarding `CSCCNC(=O)c1ccc(OC2CCN(CC(C)(C)C)CC2)c(Cl)c1`, the Percent Effect was -38.1%.

Consider `COc1ccc(S(=O)(=O)N2CCC(S(C)(=O)=O)CC2)cc1C`, for which the Percent Effect is -1.05%.

As for `COc1cc2nc(C)n(CC(=O)O)c(=O)c2cc1OC`, the Percent Effect is -6.96%.

In the case of `CCC1=N[C@@]2(CC[C@@H]3CN(S(=O)(=O)N(C)C)C[C@@H]32)C(=O)N1CC(C)C`, the Percent Effect stood at 9.58%.

For `COC[C@@]12CCO[C@@H]1CCN(Cc1ccccc1F)C2`, the Percent Effect is -24.5%.

Regarding `CC(C)Cc1noc(CN(C)C(=O)C2COc3ccccc3C2)n1` (stereo not given), the Percent Effect was -46.4%.

As for `Cc1nc(C)n(CC2CN(c3nnc(C)c(C)c3C#N)CCO2)n1` (stereo not given), the Percent Effect amounted to 27.3%.

In the case of `CCOc1cccc(CNc2ccccc2C(=O)OC)c1O`, the Percent Effect is -53.6%.

On to `CN(C)CCNC(=O)c1ccc(OC2CCN(S(C)(=O)=O)CC2)c(Cl)c1`, for which the Percent Effect is -25.9%.

Turning to `Clc1ccccc1C1(c2ccnc(CC3CC3)n2)CCNCC1`, the Percent Effect was -10.7%.

Take `COc1ccc(CN2CCC[C@@H]3CN(C(=O)c4ccco4)C[C@@H]32)cc1`: the Percent Effect was determined as 0.332%.

With `CCCNC(=O)C(C)NC(=O)CCc1ccccc1Br` (stereo not given), the Percent Effect is -18.6%.

Regarding `Cc1ncc(CN(C)C2CCCN(Cc3noc(C4CC4)n3)C2)s1` (stereo not given), the Percent Effect came out at 11.1%.

Regarding `O=C([C@H]1C[C@H]2OCC[C@H]2N(C(=O)C2CCOCC2)C1)N1CCCCO1`, the Percent Effect was -26.6%.

Consider `O=C(c1ccc(OCC2CC2)nc1)N1CCCC(n2cncn2)C1` (stereo not given), for which the Percent Effect was -39.7%.

In the case of `COc1cccc2c1OCC(C(=O)NC1CCN(S(C)(=O)=O)CC1)C2` (stereo not given), the Percent Effect is 11.1%.

Consider `Cc1cnn(CC2CCCN2Cc2nnc(Cc3ccccc3)o2)c1` (stereo not given), for which the Percent Effect turned out to be 20%.

With `CCS(=O)(=O)N1CCc2ccc(NC(=O)Nc3ccc(F)cc3F)cc21`, the Percent Effect is -10.5%.

As for `COc1cccc(CN(C)C(=O)CCC(=O)c2ccc(Cl)cc2)c1OC`, the Percent Effect is -1.09%.

Consider `O=C(CC1CC1)N1CCn2cc(Cn3cncn3)nc2C1`, for which the Percent Effect is -11.8%.

`CCCc1n[nH]c(C2CN(CCn3cccn3)CCO2)n1` (stereo not given): the Percent Effect stood at 6.67%.

For `CC[C@@H]1N(Cc2ccsc2)CCC[C@]12CCC(=O)N2CCOC`, the Percent Effect was 7.49%.

In the case of `CC(=O)N1CCC[C@H]1C(=O)NCCOc1cccc(Cl)c1`, the Percent Effect was -31.3%.

On to `COc1c(C(=O)NCc2cccnc2)nnn1Cc1ccc(C)cc1`, for which the Percent Effect is -4.95%.

`O=C(NCCCOCC1CC1)Nc1cccnc1N1CCOCC1`: the Percent Effect was 4.93%.

With `C[C@@H]1CN(C(=O)c2ccc(C#N)nc2)C[C@@]1(O)C1CC1`, the Percent Effect is -1.27%.

With `O=C(NCC1CC1)[C@H]1C[C@H]2OCC[C@H]2N(CCc2ccccc2)C1`, the Percent Effect came to 2.56%.

In the case of `Cc1cnn(CC2CCCN2C(=O)c2cccc(CC#N)c2)c1` (stereo not given), the Percent Effect was 8.24%.

Take `CN(CC(=O)N1CCCC1Cn1cccn1)C1CC1` (stereo not given): the Percent Effect is 12.6%.

On to `Cc1nc(CN2C(=O)COC3(CCN(Cc4ccco4)CC3)C2C)cs1` (stereo not given), for which the Percent Effect was -19.9%.

Regarding `CC(C)n1[nH]c(=O)c2c1NC(=O)CC2c1cccnc1` (stereo not given), the Percent Effect is -6.55%.

As to `COc1ccc(CNC(=O)NC2CCN(CC(F)F)CC2)cc1C`, the Percent Effect is -3.6%.

As to `O=c1[nH]c(CCN2CCCC(Cn3cncn3)C2)nc2ccccc12` (stereo not given), the Percent Effect is -25.8%.

For `Cc1ccc(CNCc2ccc(-n3nc(C)cc3C)nc2)cc1`, the Percent Effect came to 22.8%.

Take `CCN1CCN(c2ccc(CNC(=O)c3ccc(Cl)o3)cn2)CC1`: the Percent Effect is -41.7%.
